# About 2,200 (0.71%) of roughly 310,000 compounds showed an effect of 50% or more. The effect is printed as a negative number. The full list was thinned out, with strong results kept by preference.
# Biological target: human ether-à-go-go-related gene (hERG) potassium channel (human, UniProt Q12809)
# Assay: primary screen, population patch clamp on CHO cells stably expressing hERG; higher = less effect of the substance
# human ether-à-go-go-related gene (hERG) potassium channel, sequence (Q12809 whole entry, looked up): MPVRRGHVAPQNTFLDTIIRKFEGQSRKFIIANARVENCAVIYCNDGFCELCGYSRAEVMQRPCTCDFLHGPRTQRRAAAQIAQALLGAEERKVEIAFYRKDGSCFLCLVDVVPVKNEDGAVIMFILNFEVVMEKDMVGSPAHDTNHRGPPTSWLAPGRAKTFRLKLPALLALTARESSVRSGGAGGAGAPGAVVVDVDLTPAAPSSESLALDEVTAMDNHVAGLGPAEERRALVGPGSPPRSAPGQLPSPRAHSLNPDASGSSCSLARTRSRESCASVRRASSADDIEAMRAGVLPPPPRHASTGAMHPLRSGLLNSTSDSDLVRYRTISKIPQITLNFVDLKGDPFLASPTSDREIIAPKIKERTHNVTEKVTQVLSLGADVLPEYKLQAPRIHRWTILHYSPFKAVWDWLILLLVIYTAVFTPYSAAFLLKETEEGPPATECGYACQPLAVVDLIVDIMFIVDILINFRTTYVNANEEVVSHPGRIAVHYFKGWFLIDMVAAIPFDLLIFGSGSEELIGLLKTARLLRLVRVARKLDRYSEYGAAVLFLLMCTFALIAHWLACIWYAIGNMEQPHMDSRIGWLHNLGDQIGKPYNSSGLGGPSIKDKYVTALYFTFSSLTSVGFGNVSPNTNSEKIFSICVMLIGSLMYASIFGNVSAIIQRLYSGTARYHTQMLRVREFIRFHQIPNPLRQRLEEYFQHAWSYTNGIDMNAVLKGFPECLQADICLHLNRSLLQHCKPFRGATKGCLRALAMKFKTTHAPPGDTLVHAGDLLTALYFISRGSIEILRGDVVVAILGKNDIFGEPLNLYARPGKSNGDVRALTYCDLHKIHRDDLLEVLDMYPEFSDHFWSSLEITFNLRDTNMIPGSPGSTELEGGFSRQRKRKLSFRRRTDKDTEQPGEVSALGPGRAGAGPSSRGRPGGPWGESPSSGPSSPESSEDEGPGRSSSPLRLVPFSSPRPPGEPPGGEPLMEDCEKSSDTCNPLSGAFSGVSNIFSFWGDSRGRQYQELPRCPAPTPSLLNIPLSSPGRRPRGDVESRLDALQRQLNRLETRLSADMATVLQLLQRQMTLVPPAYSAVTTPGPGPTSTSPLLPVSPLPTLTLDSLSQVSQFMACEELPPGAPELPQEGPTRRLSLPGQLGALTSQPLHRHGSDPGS
row,SMILES,"hERG current change (%, negative = inhibition) at 1uM [%]"
1,Cc1ccc2c(c1)nnn2C1CCN(CC(=O)Nc2ccc(F)cc2)CC1,-20.7
2,COc1ccccc1C(=O)NCC(=O)NC(C)c1ccc(-n2ccnc2)cc1 (centres unmarked),-2.86
3,O=C1c2ccccc2C(=O)N1CSc1ncccn1,1.65
4,O=C(NCCCn1ccnc1)/C(=C\c1cccs1)NC(=O)c1ccccc1,-19.1
5,O=C(CN1CCN(S(=O)(=O)c2ccc(Br)cc2)CC1)N/N=C/c1cccnc1,-1.72
6,CN(CCCNC(=O)C1CCC(=O)N1Cc1ccccc1Cl)c1ccccc1 (centres unmarked),19.2
7,COc1ccc(/C=C/c2cc(-c3ccc(C)cc3)o[n+]2C)cc1.F[B-](F)(F)F,-76.5
8,Cc1cc(C)cc(N(C(=O)CCC(=O)Nc2ccccn2)C(C(=O)NC(C)C)c2ccc(O)cc2)c1 (centres unmarked),1.99
9,CCC(C)(C(=O)NC1CCCCC1)N(C)C(=O)c1ccccn1 (centres unmarked),4.4
10,CN(C)CCN(C(=O)c1ccc2c(c1)OCCO2)c1nc2ccc(Cl)cc2s1.Cl,10.8
11,OC(COCc1ccc(Cl)cc1)CN1CCN(CC(O)COCc2ccc(Cl)cc2)CC1 (centres unmarked),-67.5
12,COc1ccc(-c2cc3ccccc3n2CC(O)CN2CCOCC2)cc1 (centres unmarked),2.37
13,CCC1CCCCN1CCCNC(=O)c1cn(C)c2ccc(S(=O)(=O)N(C)C3CCCCC3)cc2c1=O (centres unmarked),-2.04
14,CCOc1ccc(CSC(=N)N)cc1[N+](=O)[O-].Cl,-50.3
15,CCC(=O)c1ccc(OCC(O)CN2CCN(c3ccc(F)cc3)CC2)cc1 (centres unmarked),-15.1
16,COc1cc2c(cc1OC)CN(CC(=O)Nc1ccc3c(c1)OCO3)CC2,14.5
17,Cc1nn(Cc2noc(C(=O)NCc3ccc4c(c3)OCO4)n2)c(C)c1Br,1.08
18,Cc1ccc(CN2CCN(Cc3cccc(-n4cccn4)c3)CC2CCO)cc1 (centres unmarked),-80.1
19,Oc1[nH]c2ccc(Br)cc2c1N=NC(=S)N1CCOCC1,17.6
20,CCOc1ccc(CN2CCN(Cc3cccn3-c3nccs3)CC2CCO)cc1 (centres unmarked),-84
21,CCCCOC(=O)c1ccc(OC(=O)c2cccnc2)cc1,5.73
22,Cn1c(=O)c2c(ncn2CC(=O)N2CCN(c3ccc([N+](=O)[O-])cc3)CC2)n(C)c1=O,-69.6

row,SMILES,"hERG current change (%, negative = inhibition) at 1uM [%]"
1,O=C1C2CCCN2C(=O)N1CCN1CCN(c2ccccc2)CC1 (centres unmarked),-10.6
2,Cn1c(=O)c2c(ncn2CC(=O)N2CCN(c3ccccc3)CC2)n(C)c1=O,8.13
3,COc1ccc(C(=O)NCC(=O)OCc2ccc(F)cc2Cl)cc1OC,11.2
4,Cn1c(SCC(=O)NCC2CCCO2)ncc(C(=O)Nc2ccc(F)cc2)c1=O (centres unmarked),5.38
5,CC(C)c1ccc(NC(=O)c2ccc3c(c2)C(=O)N(Cc2cccnc2)C3=O)cc1,8.25
6,Cc1cccn2c(=O)c3cc(C(=O)NCc4cccnc4)c(=N)n(CC4CCCO4)c3nc12 (centres unmarked),-78.5
7,COCc1c(C(=O)NCc2ccccc2CN2CCCC2)oc2ccccc12,-34
8,CCOc1ccc(S(=O)(=O)N2CCC(C(=O)N3CCN(c4ccccc4F)CC3)CC2)cc1C,-1.32
9,CCC(C)N(C)C(=O)c1cc2ccccc2c(-c2ccccc2Cl)n1 (centres unmarked),-5.29
10,COc1ccccc1C(=O)Nc1ccnn1C1CCN(C2CCSCC2)CC1,-44.5
11,CCCc1cc(NCCCN2CCOCC2)n2c(nc3ccccc32)c1C#N,-37
12,COc1ccccc1N1CCN(CCN(C(=O)C2CCCCC2)c2ccccn2)CC1.O=C(O)/C=C\C(=O)O,4.2
13,Br.CC(C)Cc1ccc(C2=CSC3=NCCN23)cc1,-60.9
14,COCC(=O)N(Cc1cc2cc(C)ccc2[nH]c1=O)c1ccc(C)c(C)c1,16.4
15,O=C(CN1C(=O)C2CC=CCC2C1=O)N1CCN(c2ccc([N+](=O)[O-])cc2)CC1 (centres unmarked),-64.2
16,CCc1ccc(C(=O)c2cnc3ccc(OC)cc3c2N2CCN(CC)CC2)cc1,-46.6
17,COc1ccc(Cl)cc1N/C(N)=N/c1nc(C)cc(=O)[nH]1,12.3
18,Cc1ccc(S(=O)(=O)NCC2CCC(C(=O)N3CCN(C)CC3)CC2)cc1 (centres unmarked),22.1
19,O=C(NCCCO)/C(=C/c1ccc(-c2cccc([N+](=O)[O-])c2)o1)NC(=O)c1ccccc1,-4.53
20,N/C(Cc1ccccc1Sc1ccccc1)=N\O.O=C(O)/C=C\C(=O)O,4.44
21,N=c1c(C(=O)NCC2CCCO2)cc2c(=O)n3ccccc3nc2n1Cc1ccccc1 (centres unmarked),-72.3
22,CC(C)Oc1cccc(C(=O)C2CCCN(C(=O)CCc3cnn(C)c3)C2)c1 (centres unmarked),10.7

row,SMILES,"hERG current change (%, negative = inhibition) at 1uM [%]"
1,Cc1nonc1C(=O)N1CCCC(N2CCN(c3ccc(F)cc3)CC2)C1 (centres unmarked),-17.7
2,COc1cccc(CNC(=O)CCC2CCCN(Cc3ccc(OC(F)F)cc3)C2)c1 (centres unmarked),-80.1
3,Cc1ccccc1OCC(O)CN1CCN(CCN2C(=O)c3cccc4cccc(c34)C2=O)CC1 (centres unmarked),-17.3
4,COCCn1nnnc1C(c1ccccc1OC)N1CCN(c2ccccc2)CC1.Cl (centres unmarked),6.17
5,COC(C(=O)Nc1ccc(S(=O)(=O)Nc2ccc(F)cc2)cc1)c1ccccc1 (centres unmarked),7.53
6,COc1cc(O)c(C(CCN2CCN(c3ccccc3)CC2)c2ccc3c(c2)OCO3)c(OC)c1 (centres unmarked),5.8
7,Cc1cc(N2CCOCC2)n2cc(-c3ccc(F)cc3)nc2n1,-34.9
8,OCCC1CN(Cc2cccc3nccnc23)CCN1C1CCCC1 (centres unmarked),3.17
9,C=CCn1c(SCCN2CCCC2)nc2c([nH]c3ccccc32)c1=O,-63.9
10,CNc1nc(CC(C)=O)ns1,6.99
11,CCOC(=O)C1CCN(C2CCN(C(=O)c3oc4c(C)c(C)ccc4c3C)CC2)CC1,-15.6
12,N/C(=N\OC(=O)CC1CCCCC1)c1ccncc1,12.3
13,O=C(NCCCn1ccnc1)/C(=C/c1ccc(Cl)cc1)NC(=O)c1ccccc1,-82.5
14,Cc1ccc(NC(=S)/N=C(\N)Nc2nc(C)c3cc(C)c(C)cc3n2)cc1C,8.63
15,COC(=O)c1ccc(NC(=O)CCN2CCCCC2)cc1.Cl,-51
16,CCOC(=O)c1c(NC(=O)Cc2ccccc2)sc2c1CCN(C)C2.Cl,-19.2
17,COc1ccccc1C(=O)Nc1ccnn1C1CCN(Cc2cnn(C)c2)CC1,-27
18,Cc1ccc(-n2c(-c3ccccc3)c[n+]3c2CCC3)cc1.[Br-],-2.23
19,O=C(CCCN1CCC(NC(=O)c2ccccc2)CC1)c1ccc(Cl)cc1,-59.5
20,Cc1ccc(-c2cc(C(=O)N3CCCCCC3)no2)cc1,10
21,CCOc1ccc(NC(=O)CN2CCN(CC(=O)Nc3cc(OC)cc(OC)c3)CC2)cc1,-71.3
22,COc1ccc(NC(=O)c2ccc(NC(=O)c3cccs3)cc2)cc1,0.302

row,SMILES,"hERG current change (%, negative = inhibition) at 1uM [%]"
1,CCN(CC)S(=O)(=O)c1cc(NC(=O)C(C)N2CCc3ccccc32)ccc1C (centres unmarked),9.99
2,Cc1cc(Oc2ccc(-c3ccccc3)cc2)nc(N2CCOCC2)n1,2.61
3,CN(C)C(=O)C1C2NC(=S)N(c3ccccc3)C1(C)Oc1ccccc12 (centres unmarked),2.05
4,COc1ccc(C2(c3cccc(O)c3OC)CCN(C(C)=O)CC2)cc1O,17.8
5,CCN1C(=S)SC(=O)C1=C1C=C(C)N(Cc2ccco2)C(C)=C1,1.56
6,CSc1ccc(/C=N/NC(=O)CN2CCN(Cc3ccc(Cl)cc3)CC2)cc1,2.29
7,N#CCC1c2ccccc2CCN1C(=O)Nc1ccc(C(F)(F)F)cc1 (centres unmarked),-4.23
8,OCCOc1ccc(CN2CCN(CCCc3ccccc3)C(CCO)C2)cc1 (centres unmarked),-19.8
9,CCC1CCCCN1CCCNC(=O)c1cn(CC)c2ccc(S(=O)(=O)N(C)C3CCCCC3)cc2c1=O (centres unmarked),-75.5
10,Br.CCCCN1C2=NCCCN2c2ccccc21,-6.43
11,O=C(CC1NCCc2ccccc21)Nc1ccccc1 (centres unmarked),4.29
12,O=C(N/C(=C\c1cccs1)C(=O)N1CCOCC1)c1ccco1,-2.36
13,CSc1ccccc1-n1nnnc1SCC(=O)Nc1ccccc1C,-9.11
14,O=C(C[n+]1cccc(C(=O)Nc2ccccc2)c1)c1ccc([N+](=O)[O-])cc1.[Br-],-61
15,Cc1ccc(C(=O)N(C)Cc2ccc(N3CCOCC3)cc2)cc1S(=O)(=O)NCc1ccccc1,1.2
16,Cc1ccc(-c2nc(Nc3cccc(C)c3)sc2CC(=O)O)cc1,9.35
17,C#CCN(N(C)c1ncc(C(F)(F)F)cc1Cl)S(=O)(=O)c1ccc2ccccc2c1,14.3
18,COc1ccc(CCN(C)C2CCCN(S(=O)(=O)c3ccc(C)cc3)C2)cc1OC (centres unmarked),-82.1
19,CCn1c(SCC(=O)NCc2ccc3c(c2)OCO3)nnc1-c1c[nH]c2ccccc12,14.9
20,COc1ccc(-c2csc(N(CCCN(C)C)C(=O)c3ccccc3C)n2)cc1.Cl,-2.13
